Measurements as given in PubChem BioAssay (NCATS).
Inconclusive results are not listed. Activity calls are given as the source filed them. Calls come from the whole dose curve; as a rule, active = well fitted curve in the direction sought with a large enough effect; inconclusive = small, poorly fitted or top-dose-only effect, or another doubt; inactive = no such curve, though single readings can be large; an effect the other way counts as inactive or inconclusive.

Each compound was assayed against Aldehyde dehydrogenase, mitochondrial (Homo sapiens) (UniProt P05091) (assay: qHTS for Inhibitors of the Aldehyde Dehydrogenase Family (ALDH2) Primary screen (AID 2061308;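 note: plate controls were vehicle for no effect and reference inhibitor for full effect; nearly all actives have a fitted effect of over 55% in size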)). Conditions: ALDH2 enzyme inhibition qHTS, 1536-well; series mostly up to 56 µM; activity change, negative = inhibition: at the top concentration.

SMILES | activity change, negative = inhibition
COc1nccc(-c2c(-c3ccc(F)cc3)ncn2C2CCC(O)CC2)n1 (stereo unspecified) | -3.76% (inactive)
CNC(=O)c1cccc2cc(Oc3ccnc4cc(OCC5(N)CC5)c(OC)cc34)ccc12 | 5.03% (inactive)
Cc1ccccc1-n1nc(-c2c(-c3ccc(F)cc3)nn3c2NC[C@@H](CO)C3)ccc1=O | 8.87% (inactive)
CC1(C)CN(C(=O)c2ccc(-c3cccc4nc(NC(=O)C5CC5)nn34)cc2)C1 | -5.28% (inactive)
Cc1cc(F)c(C(=O)Nc2cccc(-c3nncn3C(C)C)n2)cc1-n1cnc(C2CC2)c1 | -4.63% [at 28 µM] (inactive)
C[C@@H](c1ccc2nccn2c1)n1nnc2ncc(-c3cnn(C)c3)nc21 | -12.3% (inactive)

The compounds below were run against Retinaldehyde dehydrogenase 3 (Homo sapiens) (UniProt P47895) (assay: qHTS for Inhibitors of the Aldehyde Dehydrogenase Family (ALDH1A3) Primary screen (AID 2061315;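 note: plate controls were DMSO vehicle for no effect and reference inhibitor for full effect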)). Conditions: ALDH inhibition qHTS; series mostly up to 56 µM; activity change, negative = inhibition: at the top concentration.

SMILES | activity change, negative = inhibition | Potency
CN(C)CC(=O)N1CCC(c2ccc(NC(=O)c3ncc(C#N)[nH]3)c(C3=CCCCC3)c2)CC1 | 52.3% (inactive) | –
Nc1ncnc2c1ncn2[C@@H]1O[C@H](CO)C[C@H]1O | -18% (inactive) | –
Cc1ccccc1C(=O)c1ccc(Nc2ccc(Br)cc2N)cc1Cl | 12.2% (inactive) | –
Nc1nccc(Oc2ccc(NC(=O)c3c[nH]cc(-c4ccc(F)cc4)c3=O)cc2F)c1Cl | 43.9% (inactive) | –
O=C(O)c1ccc(Nc2ncc3c(n2)-c2ccc(Cl)cc2C(c2c(F)cccc2F)=NC3)cc1 | 5.84% (inactive) | –
Nc1cccc(S(=O)(=O)N2CCCN(S(=O)(=O)c3ccc4c(c3)OCCO4)CC2)c1 | 1.76% (inactive) | –
Nc1nc(OCc2cc(Br)cs2)c2[nH]cnc2n1 | -0.124% (inactive) | –
CC[C@H](NC(=O)[C@H](CS(=O)(=O)CC1CC1)N[C@@H](c1ccc(F)cc1)C(F)(F)F)C(=O)C(=O)NC1CC1 | 2.9% (inactive) | –
Cc1cc(C(=O)Nc2cc(Oc3ccc4nc(NC(=O)C5CC5)cn4n3)ccc2C)n(C)n1 | -9.21% (inactive) | –
Cc1cnc(CNC(=O)c2c(=O)c3ccc(N4CCCN(C)CC4)nc3n3c2sc2ccccc23)cn1 | 2.3% [at 11.2 µM] (inactive) | –
COc1cc2nccc(Oc3ccc(NC(=O)Nc4cc(C)on4)c(Cl)c3)c2cc1OC | 15.7% (inactive) | –
O=c1[nH]c([C@@H]2CCCN2)nc2c1oc1ccc(Cl)cc12 | 32.2% (inactive) | –
Cc1cc(SCc2sc(-c3ccc(C(F)(F)F)cc3)nc2C)ccc1OCC(=O)O | – | inactive
O=C(NC1CCOCC1)c1ccc(-c2cc(-c3cn[nH]c3-c3ccccn3)ccn2)cc1 | 87.4% (inactive) | –
Cc1csc(-c2nnc(Nc3ccc(Oc4ncccc4-c4ccnc(N)n4)cc3)c3ccccc23)c1 | -9.06% (inactive) | –
CC(C)(C)Cn1c(N)nc2ccc(-c3[nH]c(C(C)(C)C)nc3-c3ccc(F)cc3)nc21 | 32.5% (inactive) | –
COc1ccc(-c2c(-c3ccc(O)cc3O)n[nH]c2C)cc1 | 23.6% (inactive) | –
C[C@@H]1CCN(C(=O)N2CCCC2)C[C@@H]1N(C)c1ncnc2[nH]ccc12 | 13.5% (inactive) | –
Cc1cc2c(cc1C1(c3ccc(C(=O)O)cn3)CC1)C(C)(C)CCC2(C)C | – | inactive
Cn1c2cc(S(C)=O)sc2c2cnn(Cc3cccc(N)c3)c(=O)c21 (stereo unspecified) | -1.01% (inactive) | –

SMILES | activity change, negative = inhibition | Potency
Cc1cccc(Nc2nc(-c3ccncc3)cs2)c1 | -4.61% (inactive) | –
COc1cc(Nc2ncc3c(n2)-c2ccc(Cl)cc2C(c2c(F)cccc2OC)=NC3)ccc1C(=O)O | – | inactive
CCN(CCCOc1ccc2c(Nc3cc(CC(=O)Nc4cccc(F)c4)[nH]n3)ncnc2c1)CCOP(=O)(O)O | 55.7% (inactive) | –
O=C(NC[C@H](O)CN1CCc2ccccc2C1)c1ccnc(NC2CCC2)c1 | 2.3% (inactive) | –
COc1cc(F)c(F)c(Nc2ccc(I)cc2F)c1NS(=O)(=O)C1(C[C@H](O)CO)CC1 | – | inactive
CC(C)(C)c1cc(NC(=O)Nc2ccc(-c3cn4c(n3)sc3cc(OCCN5CCOCC5)ccc34)cc2)no1 | -1.69% (inactive) | –
CN(NC(=O)CC(=O)NN(C)C(=S)c1ccccc1)C(=S)c1ccccc1 | 96.9% (inactive) | –
CNC(=O)c1ccc(C)c(-n2c(C)cc(OCc3ccc(F)cc3F)c(Br)c2=O)c1 | -10.1% (inactive) | –
CN1CCN(C(=O)c2ccc3cc(CCNc4ncnc5ccc(C#N)cc45)ccc3c2)CC1 | -6.48% (inactive) | –
CCCCCN(CCC12CC3CC(CC(C3)C1)C2)C(=O)NCCCc1ccncc1 | -0.594% (inactive) | –
CC(C)(O)CC(=O)NCCn1ccc2ncnc(Nc3ccc(Oc4cccc(C(F)(F)F)c4)c(Cl)c3)c21 | 7.37% (inactive) | –
O=C(O)c1ccc(O)c2ncc(N3CCOCC3)cc12 | -2.13% (inactive) | –
CC[C@@](C)(Nc1ccnc(-c2c[nH]c3ncccc23)n1)C(=O)NCC(F)(F)F | 12.1% (inactive) | –
CC(C)(C)Sc1c(CC(C)(C)C(=O)O)n(Cc2ccc(Cl)cc2)c2ccc(OCc3ccc4ccccc4n3)cc12 | 2.66% (inactive) | –
COc1nccc(-c2c(-c3ccc(F)cc3)ncn2C2CCC(O)CC2)n1 (stereo unspecified) | -7.23% (inactive) | –
CNC(=O)c1cccc2cc(Oc3ccnc4cc(OCC5(N)CC5)c(OC)cc34)ccc12 | -15.4% (inactive) | –
Cc1ccccc1-n1nc(-c2c(-c3ccc(F)cc3)nn3c2NC[C@@H](CO)C3)ccc1=O | -0.921% (inactive) | –
CC1(C)CN(C(=O)c2ccc(-c3cccc4nc(NC(=O)C5CC5)nn34)cc2)C1 | 1% (inactive) | –
Cc1cc(F)c(C(=O)Nc2cccc(-c3nncn3C(C)C)n2)cc1-n1cnc(C2CC2)c1 | -24.3% [at 28 µM] (inactive) | –
C[C@@H](c1ccc2nccn2c1)n1nnc2ncc(-c3cnn(C)c3)nc21 | -6.49% (inactive) | –
